The list is not random: actives were taken first. Their share in the collection is about 3.8%.
Nrf2 inh = Nrf2 qHTS screen for inhibitors; A549 ARE-Fluc reporter, luciferase luminescence, 18-24 h; Potency, µM (top dose mostly 46 µM), actives largely listed as inhibitors; 360,000 compounds, 2.1% hits; AID 504444, 2011; note: nearly all actives have a fitted effect of over 60% in size
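A549 ARE_Fluc cells (5000/well, 5% FBS OPTI-MEM) pre-incubated 2 h, then treated with compounds 18-24 h at 37C/5% CO2 in concentration-response. CellTiter-Fluor viability read first; BugLite luciferase luminescence after 15 min at room temperature gives Nrf2 activity.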
TGFb SMAD3 inh = qHTS for Inhibitors of TGF-b | AID 588855, 2011 | HepG2 CAGA-GFP TGF-b/SMAD3 reporter, GFP fluorescence, 18 h; TGF-beta stimulated, 500 pg/mL final | 410,000 compounds, 1.2% hits | Potency, µM (titrated, usually from 46.1 µM), hits mostly inhibitors; note: nearly all actives have a fitted effect of over 65% in size
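HEPG2 CAGA-GFP cells (1000/well, DMEM with 1% FBS) were pre-incubated 2 h at 37 degrees C, given compound by pin tool, then stimulated with TGF-beta at 500 pg/mL final for 18 h before per-cell GFP fluorescence imaging.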
A549 viability = Nrf2 qHTS screen for inhibitors: counterscreen for cytotoxicity. A549 ARE-Fluc cells, CellTiter-Fluor viability, 18-24 h. Potency, µM (doses to about 46 µM), most hits filed as inhibitors. 390,000 compounds, 0.16% hits
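A549 ARE-Fluc cells in 5% FBS OPTI-MEM, 5000 cells/well, rested 2 h then exposed to compounds in concentration-response for 18-24 h at 37 °C. Viability by CellTiter-Fluor fluorescence (Ex 405/Em 525) after 30 min; luciferase luminescence (BugLite, 15 min, RT) read afterwards.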
ATXN viability = Viability Counterscreen for Primary qHTS for Inhibitors of ATXN expression. Potency, µM (highest dose often 56.7 µM), most hits filed as cytotoxic. 400,000 compounds, 0.49% hits. S2 cells (HEK-293 line with an ATXN2-luciferase reporter) viability, CellTiter-Fluor protease fluorescence, 24 h; note: nearly all actives have a fitted effect of over 40% in size
ATXN2 expr inh = Primary qHTS for Inhibitors of ATXN expression; HEK-293 ATXN2-luciferase reporter, luminescence, 24 h; Potency, µM (doses to about 57 µM), hits mostly inhibitors; 360,000 compounds, 0.72% hits; AID 1745845, 2022; note: nearly all actives have a fitted effect of over 55% in size
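ATXN2-luciferase reporter cells (luciferase flanked by upstream and downstream ATXN2 gene portions) were treated 24 h at 37 °C with compounds at up to 57 uM. SteadyGlo luminescence gave expression; GF-AFC fluorescence gave viability.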
HepG2 tox = qHTS for Inhibitors of TGF-b: Cytotox Counterscreen; 410,000 compounds, 0.76% hits; AID 588856, 2011; Potency, µM (series often up to 46.1 µM), usual class: cytotoxic; HepG2 CAGA-GFP viability, ATP luminescence, 18 h
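CellTiter-Glo luminescence gave cytotoxicity after 18 hours at 37 degrees C. The cells were HepG2 CAGA-GFP in 1% FBS DMEM, stimulated with 500 pg/mL TGF-beta after compound addition. %Activity was normalised to no-cell wells (complete cell-killing) and DMSO (no toxicity), and curves were fitted and classified.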
A number is an active result; n = inactive; u = inconclusive; x = no result shown; ! = not active in a repeat. Calls come from the whole dose curve; as a rule, active = well fitted curve in the direction sought with a large enough effect; inconclusive = small, poorly fitted or top-dose-only effect, or another doubt; inactive = no such curve, though single readings can be large; an effect the other way counts as inactive or inconclusive.

SMILES	Nrf2 inh	TGFb SMAD3 inh	A549 viability	ATXN viability	ATXN2 expr inh	HepG2 tox
CC(Cc1ccccc1)=NNc1ccc([N+](=O)[O-])cc1[N+](=O)[O-]	23µM	n	u	u	n	n
O=C(C=C=Nc1ccccc1)C(=O)N=C=Cc1ccccc1	u	u	u	28µM	u	n
Cc1cnc(C(=O)OCc2nc3ccccc3o2)cn1	n	n	n	n	n	n
N#CC1c2ccccc2C=CN1C(=O)N(c1ccccc1)c1ccccc1 (stereo not given)	u	8.9µM	u	u	u	11µM
CCOC(=O)N1CCN(CCC(=O)c2ccc(OC)cc2)CC1	n	11µM	n	u	x	n
O=C(Nc1ccc(F)cc1F)c1cc(-c2ccc(Cl)cc2)on1	n	n	n	n	n	n
COc1ccc(-c2nc(N3CCOCC3)nc3n[nH]c(N)c23)cc1	u	11µM	n	n	n	n
COc1cccc(N2CCN(CC(=O)Nc3nnc(-c4ccccc4)s3)CC2)c1	12µM	n	n	n	u	n
Cc1cc(NCc2ccccn2)n2ncc(-c3ccccc3)c2n1	u	u	n	n	n	n
CCCC1(c2ccccc2)NC(=O)N(CC(=O)Nc2cc(C)ccc2OC)C1=O (stereo not given)	n	n	n	n	n	n
CC(C)(C)c1nnc(NS(=O)(=O)c2cc(Cl)ccc2Cl)s1	n	n	n	n	n	n
COc1ccc(-c2n[nH]c(C(F)(F)F)c2-c2cc3ccccc3o2)c(O)c1	16µM	u	16µM	u	u	13µM
CC(C)C[C@@H](C=O)NC(=O)[C@H](CC(C)C)NC(=O)[C@H](CC(C)C)NC(=O)OCc1ccccc1	x	x	x	x	1.1µM	x
COc1cc(-c2nc3ccccc3s2)ccc1O	18µM	n	n	n	n	n
C[C@]12CCC(=O)C=C1[C@H](O)C[C@@H]1[C@@H]2[C@@H](O)C[C@@]2(C)[C@H]1CC[C@]2(O)C(=O)CO	n	n	n	n	n	n
Clc1cccc(-c2nc3c4ccccc4ccn3c2Cc2ccsc2)c1	x	u	x	u	n	n
C/C(=N\NC(=O)c1cccc2ccccc12)c1ccccn1	n	3.16µM	u	3.55µM	u	n
c1ccc(-c2c(-c3ccccc3)n(Cc3ccco3)c3ncnc(NCCCn4ccnc4)c23)cc1	u	u	u	x	u	20µM
Cc1ccc(Sc2ncccc2[N+](=O)[O-])cc1	n	n	n	n	n	n
Cc1ccc(-c2nc(CS(=O)CC(=O)N3CCN(c4ccc(Cl)cc4)CC3)c(C)o2)cc1 (stereo not given)	x	n	u	u	u	n
CC(C)C[C@@H](CN)NC(=O)c1nc[nH]c1C(=O)N[C@@H](C)C(=O)CNC[C@H](C)NC(=O)c1nc[nH]c1C(=O)N[C@@H](CC(=O)O)C(=O)O	n	n	n	n	n	n
Cn1c(SCC(=O)NC2CCCC2)nnc1C(F)(F)F	n	n	n	n	n	n
CCOC(=O)N1CCN(C(=O)c2ccc3c(c2)N(C)C(=O)/C(=C\c2ccc(OCC)c(OC)c2)S3)CC1	n	u	n	n	n	n
O=C(CNc1ccccc1)N/N=C/c1c(O)ccc2ccccc12	n	u	n	n	7.08µM	n
CC(NC(=O)c1cc(COc2ccc3ncccc3c2)on1)c1ccc(F)cc1 (stereo not given)	u	n	n	n	n	n
SMILES	Nrf2 inh	TGFb SMAD3 inh	A549 viability	ATXN viability	ATXN2 expr inh	HepG2 tox
Clc1ccc2ccc3cccnc3c2n1	n	n	n	n	x	n
O=C(/C=C\c1ccco1)Nc1nc(-c2ccc3ccccc3c2)cs1	15µM	n	n	n	u	n
C[C@@H]1C(=O)O[C@H]2CC34[C@H]5C[C@@H](C(C)(C)C)C36[C@H](OC(=O)[C@@H]6O)O[C@@]4(C(=O)O5)[C@]21O (stereo not given in full)	x	x	x	x	n	x
CSc1ccc(C(=O)C2CCCN(S(=O)(=O)c3c(C)noc3C)C2)cc1 (stereo not given)	13µM	n	n	n	n	n
COc1ccc(Cn2c(=O)[nH]c3cc(C(=O)N4CCN(c5ccccc5F)CC4)ccc3c2=O)cc1	n	n	n	n	n	n
O=C(C[C@H]1C[C@H](C(=O)N2CCOCC2)[C@@]2(CCC3CCCC3)c3[nH]c4cc(-c5ccco5)ccc4c3CCN2C1=O)NCC12CC3CC(CC(C3)C1)C2	u	u	n	n	n	n
COc1ccccc1OCC(=O)c1[nH]c(C)c(C(C)=O)c1C	5.17µM	n	n	n	n	n
Cc1nn(CC(O)CN2c3ccccc3Sc3ccccc32)c(C)c1Br (stereo not given)	n	12.6µM	n	n	n	n
COc1ccc(NCC(=O)Nc2cccc(S(=O)(=O)N3CCCC3)c2)cc1Cl	18µM	u	n	u	u	n
Cc1ccc2oc(-c3ccc(C)c(NC(=O)COc4ccc(Cl)cc4C)c3)nc2c1	x	n	x	x	x	n
N/C(=N\N=C/c1ccc(Br)cc1)N/N=C\c1ccc(Br)cc1	n	u	n	n	n	11µM
Cc1ccn2c(-c3csc(NCc4ccco4)n3)c(C)nc2c1	23µM	n	n	n	n	n
COc1cnc(-c2ccccn2)nc1N(C)C	8.2µM	n	u	u	16µM	n
OC(CNCCc1ccc(Cl)cc1)COc1cc(Cl)ccc1Cl (stereo not given)	n	15.8µM	n	u	u	n
CCOc1ccc(Nc2nc(Cc3nnc(SCC(=O)N(CC)CC)n3C)cs2)cc1	n	u	n	n	n	20µM
COc1ccccc1CCNC(=O)c1ccc(NC(=O)N2CC(C)Sc3ccccc32)cc1 (stereo not given)	20.6µM	n	n	u	n	n
O=C(NCCO)c1ccc(-c2nnc(Nc3ccc(OC(F)(F)Cl)cc3)c3ccccc23)cc1	u	11µM	n	n	u	n
O=C(CCN1C(=O)c2ccccc2S1(=O)=O)Nc1cc(Cl)ccc1Cl	n	n	n	n	n	n
CN(C)c1cc2c3ccccc3n(C)c2cc1N	n	n	n	n	n	n
CC(C)(C)OC(=O)CNC(=O)c1[nH]cnc1C(=O)Nc1ccc(CNC(=O)OC(C)(C)C)cc1	u	u	n	u	32µM	n
CCOC(=O)c1c(C)[nH]c(C2=NNC(=Nc3ccccc3)SC2)c1C	u	10µM	u	u	x	n
O=C(Cn1cccn1)N1CCOc2c(cc(-c3ncc(C(F)(F)F)cc3Cl)cc2OCC2CCCO2)C1 (stereo not given)	x	x	x	n	x	x
Cc1ccc(-c2nc3ccc(Cl)cn3c2Cc2cccc(Cl)c2)cc1	x	u	x	u	n	n
